Results taken from PubChem BioAssay AID2391 (Southern Research Specialized Biocontainment Screening …, 2010).
Hit rate of the full screen: of about 310,000 compounds, about 410 (0.13%) were called active. About 2% were inconclusive and are not listed. Only a sample is shown. Measured potencies and affinities stand elsewhere. Unmarked numbers belong to inactive results. The rule behind the calls is not given here.

Assay: RSV antiviral activity via CPE protection, HEp-2 cells, primary 10 µM value included (AID 2391)
Details: RSV-induced CPE inhibition, at 10 µM, stronger effect = higher value

SMILES | CPE inhibition
COc1cc(OC)cc(C(=O)NC(=S)N2CCCCC2c2cccnc2)c1 (stereo not drawn) | -0.07%
CCN1CCN(c2ccc(S(=O)(=O)N3CCCCC3)cc2NC(=O)CC(C)c2ccccc2)CC1 (stereo not drawn) | -2.47%
Cc1ccsc1C(=O)OCC(=O)NC1CCCCC1C (stereo not drawn) | 1.57%
CC1CN(C(C)C)C(C)CC1OC(=O)c1ccccc1 (stereo not drawn) | -0.34%
COC(=O)c1ccc(COn2c(=O)c(C)[n+]([O-])c3ccccc32)cc1 | 2.27%
O=C(COc1ccc(Br)cc1Cl)NNC(=O)c1ccccc1 | -0.21%
O=c1[nH]c(COc2ccc(Cl)cc2Cl)nc2ccccc12 | 20.4%
Cc1nc2c(C)cccn2c(=O)c1NC(=O)c1ccc2c(c1)OCO2 | -0.9%
COc1cccc(CN(C(=O)c2ccccc2)C2CCS(=O)(=O)C2)c1 (stereo not drawn) | 1.28%
N#CC(c1ccccc1)c1cccc(Cl)n1 (stereo not drawn) | -0.33%
COc1ccc(C(=O)N2CC(c3ccccc3)CC2=O)cc1 (stereo not drawn) | 1.75%
O=C1CC(c2ccccc2)CN1C(=O)c1ccccc1 (stereo not drawn) | 0.02%
Cc1c(C(=O)N2CCC(C)CC2)sc2ncn(CC(=O)N3CCC(C)CC3)c(=O)c12 | 3.53%
Cc1ccc(-c2nnn(CC(=O)N(CC(=O)NC3CCCC3)c3ccc(F)cc3)n2)o1 | 2.25%
CC1Cc2ccccc2N1S(=O)(=O)c1cccc(C(=O)NCCCO)c1 (stereo not drawn) | -0.32%
Nc1ccc(Cl)c[n+]1Cc1cccc2cccnc12 | 50.2%
Nc1scn[n+]1Cc1cccc2cccnc12 | 19.5%
Cc1cc(C[n+]2cc(Br)ccc2N)c2ncccc2c1 | 81%
Cc1cc(C[n+]2ncsc2N)c2ncccc2c1 | 18.8%
CCCC(=O)OC1CC(C)N(C(=O)c2ccccc2)c2ccc(C)cc21 (stereo not drawn) | 7.5%
COc1ccc(CCNC(=O)COc2cc(C)cc3oc(=O)cc(C)c23)cc1 | 2.6%
Cc1c(-c2ccccc2Cl)nc2ccccc2c1C(=O)O | 1.54%
Cc1c(-c2ccccc2)nc2ccccc2c1C(=O)O | 0.81%
NC(=O)CC(NC(=O)Cc1ccc(Br)cc1)c1ccc(NCCN2CCCC2)c([N+](=O)[O-])c1 (stereo not drawn) | 0.07%

SMILES | CPE inhibition
CC(Oc1ccc(Cl)cc1Cl)C(=O)NNC(=O)C(=O)N1CCCC1 (stereo not drawn) | 7.07%
COC(=O)NNC(=O)C(C)Oc1ccc(Cl)cc1Cl (stereo not drawn) | 0.74%
COc1ccc(CCn2c(C)cc(C(=O)COC(=O)c3ccc(NC(=O)CC#N)cc3)c2C)cc1 | 4.94%
COc1ccc(C(=O)OCCc2ccc(O)cc2)cc1 | 1.11%
Cc1cc(-c2cc(C(=O)NCc3ccccc3)on2)nc(S(C)(=O)=O)n1 | 2.46%
Cc1ccccc1N(C(=O)CNC(=O)c1ccco1)C(C(=O)NC1CCCCC1)c1ccncc1 (stereo not drawn) | 0.97%
CC(=O)NCCNC(=O)c1ccc(Cn2c(=O)[nH]c3ccsc3c2=O)cc1 | 0.58%
O=[N+]([O-])c1ccc(Cl)c(S(=O)(=O)Nc2ccc(-c3ccc(N4CCOCC4)nn3)cc2)c1 | 0.86%
O=[N+]([O-])c1ccc(Cl)c(S(=O)(=O)Nc2cccc(-c3ccc(N4CCCC4)nn3)c2)c1 | 55%
Cc1ccc([N+](=O)[O-])cc1S(=O)(=O)Nc1cccc(-c2ccc(N3CCOCC3)nn2)c1 | 30.8%
O=S(=O)(Nc1ccc(-c2ccc(N3CCOCC3)nn2)cc1)c1cc(Cl)ccc1Cl | 1.29%
COc1ccccc1OCCn1ccnc1 | 0.82%
O=C(CC1C(=O)NCCN1Cc1cccc(Oc2ccccc2)c1)NCCn1cccn1 (stereo not drawn) | 1.61%
CCn1ncc(CNC(=O)C2(C)CC2(Cl)Cl)c1C (stereo not drawn) | 2.51%
O=C(O)/C=C/C(=O)NCCC(c1ccccc1)c1ccccc1 | -0.16%
O=C(Nc1ccccc1)Nc1ccc(NC(=O)c2ccccc2O)cc1 | 1.31%
O=C(Nc1cccnc1)c1ccc(Cl)c(S(=O)(=O)N2CCCCC2)c1 | 10.1%
COc1cc(/C=C/c2cc(C(=O)O)c3ccccc3n2)cc(OC)c1O | -0.63%
CCOc1cc(/C=C/c2cc(C(=O)O)c3ccccc3n2)ccc1OC | 4.82%
COc1ccc(C2NC(=O)NC(C)=C2C(C)=O)cc1 (stereo not drawn) | 2.63%
Cc1cc(Nc2ccc(Cl)cc2)nc(-c2ccccc2O)n1 | 14.1%
Cc1cc(Nc2ccccc2)nc(-c2ccccc2O)n1 | 21.2%
C[C@H]1CCC(=O)N(CCSc2ccc(Br)cc2)CC1 | 0.08%
CC(C)(C)c1n[nH]c2c1CCCC2 | 3.59%

SMILES | CPE inhibition
COc1ccc2c(c1)-c1nc(NC(=O)c3ccco3)sc1CC2 | 45.2%
COc1ccc2c(c1)Cc1sc(NC(=O)c3cccs3)nc1-2 | 7.1%
Cc1nnc(SCC(=O)N2CCc3ccccc3C2)n1-c1ccccc1 | 2.35%
Cc1cc(C)c(NC(=O)CSc2nc3ccccc3c(=O)n2CCCN2CCOCC2)c(C)c1 | -0.42%
COc1ccc(CNC(=O)C(C)Sc2nc3ccccc3c(=O)n2CCCN2CCOCC2)cc1 (stereo not drawn) | -1.12%
C/C(N)=C(/C#N)C(=O)COC(=O)C(NS(=O)(=O)c1ccc(Cl)cc1)C(C)O (stereo not drawn) | 0.82%
Cc1cc(C(=O)N2CCCC(N3CCN(c4cccc(Cl)c4)CC3)C2)nn1C (stereo not drawn) | -0.33%
Cc1ccc(OCCCn2ccnc2)cc1C | 0.08%
COc1cc(N)c(Cl)cc1C(=O)OCC(=O)Nc1cccnc1Cl | 0.52%
COc1cc2c(cc1OC)[C@H](C)N(C(=O)CSc1nc(O)c(C(C)C)c(=O)[nH]1)CC2 | 0.69%
O=C(/C=C/c1c(F)cccc1Cl)N1CCOCC1 | 0.12%
O=C(/C=C/c1ccc(OCCCF)cc1)N1CCOCC1 | 2.87%
Cc1cc(C)n(-c2ccc(C(=O)OCC(=O)NCc3ccc(F)cc3)cc2)n1 | 0.92%
Cc1nc(-c2noc(-c3cccc(Cl)c3)n2)c(C(F)(F)F)o1 | 1.74%
CC(C(=O)N1CCc2ccccc21)n1cccc1 (stereo not drawn) | 1.93%
CC(Nc1ccc2c(c1)OCCO2)C(=O)N1CCc2ccccc21 (stereo not drawn) | 3.03%
CCOc1ccc(Br)cc1S(=O)(=O)Nc1ccc(C(=O)OCC(=O)Nc2ccc(C#N)cc2)cc1 | 2.94%
O=C(NC1CCN(S(=O)(=O)c2cccc(Cl)c2)CC1)C1CCCCC1 | 1.22%
CCOc1ccc(S(=O)(=O)NCCC(=O)Nc2nnc(C)s2)cc1 | 1.74%
CCCOc1ccc(N2C(=O)CC(N(Cc3ccccc3)N=O)C2=O)cc1 (stereo not drawn) | -0.02%
CCCOc1ccc(N2C(=O)CC(N(CCc3ccc(OC)cc3)C(=O)c3ccccc3)C2=O)cc1 (stereo not drawn) | 3.8%
N#C/C(=C\c1ccccc1O)C(=O)Nc1ccccn1 | 9.95%
Cc1cc([N+](=O)[O-])cc(C)c1OCC(=O)N/N=C/c1ccc(OC(=O)c2ccccc2)cc1 | 10.1%
COc1cc(/C=N/NC(=O)COc2c(C)cc([N+](=O)[O-])cc2C)ccc1OC(=O)c1ccccc1Br | 5.39%

SMILES | CPE inhibition
Cc1sc2c(c1C)c(=O)n(-c1ccc(Cl)cc1)c(=O)n2Cc1cc(=O)n2ccccc2n1 | 8.46%
O=c1c2sccc2nc(SCc2cc(=O)n3ccccc3n2)n1Cc1ccccn1 | 0.36%
CCOc1ccc(-n2c(=O)c3sccc3n(Cc3ccc(C)cc3)c2=O)cc1 | 2.63%
Cc1ccc(-n2c(=O)c3c4c(sc3n(Cc3cc(=O)n5ccccc5n3)c2=O)CCC4)cc1C | 9.89%
Cc1ccc(-n2c(=O)c3c(C)c(C)sc3n(Cc3cc(=O)n4ccccc4n3)c2=O)cc1C | 11.6%
COc1cc(-n2c(=O)c3ccccc3n(Cc3cc(=O)n4ccccc4n3)c2=O)cc(OC)c1OC | 2%
Cc1sc2ncnc(N3CCC(C(=O)Nc4ccc(Br)cc4Br)CC3)c2c1C | 10.1%
CCOC(=O)c1cc(-c2ccccc2)n(Cc2cc(CC)no2)n1 | 2.08%
Cc1ccc(-n2nc3c(c2NC(=O)c2ccco2)CS(=O)(=O)C3)cc1 | 1.04%
Cc1ccc(S(=O)(=O)Nc2ccncc2)c(C)c1N(C)S(=O)(=O)c1ccc(Cl)cc1 | 3.66%
CCOC(=O)c1c(C)nc2c(c1-c1cc(OC)ccc1OC)C(=O)c1ccccc1-2 | 0.88%
CN(C)[C@@H]1CCC[C@@H]1OC(=O)C(c1ccccc1)c1ccccc1 | 1.33%
COc1ccc(C(=O)NCc2nnc(SCC(=O)Nc3cc(C)on3)o2)cc1OC | 0.22%
Cc1ccccc1-c1cc2nc(C)c(C)c(=O)n2[nH]1 | 2.53%
Cc1cccnc1NC1CCCCC1 | 0.99%
COc1ccc(NC(=O)COc2ccccc2C(=O)NCC(c2ccccc2)N(C)C)cc1Cl (stereo not drawn) | 0.1%
O=C(/C=C/c1c(Cl)cccc1Cl)Nc1ccncc1 | 15.2%
CN(C)c1ccc(NC(=O)/C=C/c2ccccc2Cl)cc1 | 4.05%
CCCCNCc1cc(Br)c(OCC(=O)N2CCOCC2)c(OC)c1 | 0.24%
O=C(O)Cc1ccc(NC(=O)c2ccc3c(c2)C(=O)N(Cc2ccco2)C3=O)cc1 | 1.76%
O=C(Nc1ccc2c(c1)CCC2)C1CCCN(c2ncccn2)C1 (stereo not drawn) | -1.9%
